The whole screen tested about 5,500 compounds, of which about 2,000 (36%) were called active. About 18% were inconclusive and are not listed. Rule as the data show it: active = normalized growth mostly below about 0.91 (no sharp cut-off); inconclusive = no clear call, values can overlap the other calls; inactive = mostly above about 0.92. The list shows a part of the results.
Assay: chemical genetic growth profiling, strain panel (AID 1159580);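 also: tested at 20 µM; growth read once vehicle control cultures reached saturation at 30 °C; 1 = growth at the plate median or of vehicle wells; lower values mean less growth of the strain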
Conditions: S. cerevisiae deletion strains, growth OD

Measured: normalized growth

CCC(=O)NCC[C@@H]1CCc2ccc3c(c21)CCO3
active: locus YOR270C, strain vph1, active compounds read low 0.771
inactive: locus YAL021C, strain ccr4, active compounds read low 1.03 | locus YAL026C, strain drs2, active compounds read low 1.01 | locus YAL030W, strain snc1, active compounds read low 1.01 | locus YBL061C, strain skt5, active compounds read low 1.02 | locus YBR009C, strain hhf1, active compounds read low 0.987 | locus YBR023C, strain chs3, active compounds read low 1.02 | locus YBR171W, strain sec66, active compounds read low 1 | locus YBR231C, strain swc5, active compounds read low 0.993 | locus YBR279W, strain paf1, active compounds read low 1.02 | locus YCL011C, strain gbp2, active compounds read low 1 | locus YCL016C, strain dcc1, active compounds read low 1.04 | locus YCL061C, strain MRC1, active compounds read low 0.988 | locus YCL069W, strain vba3, active compounds read low 1 | locus YCR088W, strain abp1, active compounds read low 1.01 | locus YDL005C, strain med2, active compounds read low 0.995 | locus YDL040C, strain nat1, active compounds read low 1 | locus YDR001C, strain nth1, active compounds read low 1 | locus YDR069C, strain doa4, active compounds read low 0.982 | locus YDR137W, strain rgp1, active compounds read low 1.04 | locus YDR159W, strain sac3, active compounds read low 0.924 | locus YDR195W, strain ref2 1.01 | locus YDR297W, strain sur2, active compounds read low 0.989 | locus YDR334W, strain swr1, active compounds read low 1 | locus YDR335W, strain msn5, active compounds read low 0.998 | locus YDR392W, strain spt3, active compounds read low 0.988 | locus YEL003W, strain gim4, active compounds read low 0.972 | locus YEL037C, strain rad23, active compounds read low 1.01 | locus YEL061C, strain CIN8 (second series), active compounds read low 0.991 | locus YER015W, strain faa2, active compounds read low 1 | locus YER016W, strain bim1, active compounds read low 1.02 | locus YER111C, strain swi4, active compounds read low 1.03 | locus YER155C, strain BEM2 (second series), active compounds read low 1.06 | locus YFR010W, strain ubp6, active compounds read low 0.953 | locus YGL167C, strain pmr1, active compounds read low 1 | locus YGL173C, strain kem1, active compounds read low 0.978 | locus YGL227W, strain vid30, active compounds read low 1.01 | locus YGL240W, strain doc1, active compounds read low 1.01 | locus YGL253W, strain hxk2, active compounds read low 0.972 | locus YHR013C, strain ard1, active compounds read low 1.02 | locus YHR027C, strain rpn1, active compounds read low 0.998 | locus YHR030C, strain SLT2, active compounds read low 0.947 | locus YHR079C, strain IRE1, active compounds read low 0.953 | locus YHR142W, strain chs7, active compounds read low 0.989 | locus YJL092W, strain hpr5, active compounds read low 1.01 | locus YJL095W, strain BCK1 (second series), active compounds read low 1.01 | locus YJL095W, strain BCK1, active compounds read low 0.981 | locus YJL115W, strain asf1, active compounds read low 1.02 | locus YJL129C, strain trk1, active compounds read low 1 | locus YJL154C, strain vps35, active compounds read low 1.01 | locus YJL164C, strain tpk1, active compounds read low 0.968 | locus YJL166W, strain qcr8, active compounds read low 0.98 | locus YJL187C, strain SWE1, active compounds read low 1.01 | locus YJR066W, strain TOR1, active compounds read low 0.936 | locus YKL160W, strain elf1, active compounds read low 1.05 | locus YKR026C, strain gcn3, active compounds read low 1.01 | locus YKR091W, strain srl3, active compounds read low 1 | locus YLL001W, strain dnm1, active compounds read low 0.952 | locus YLL026W, active compounds read low 1 | locus YLL041C, strain sdh2, active compounds read low 0.997 | locus YLR027C, strain aat2, active compounds read low 0.999 | locus YLR113W, strain HOG1, active compounds read low 0.95 | locus YLR221C, strain rsa3, active compounds read low 0.953 | locus YLR258W, strain gsy2, active compounds read low 1.02 | locus YLR262C, strain YPT6 (second series), active compounds read low 1.01 | locus YLR320W, strain mms22, active compounds read low 0.975 | locus YLR342W, strain FKS1, active compounds read low 1 | locus YLR357W, strain rsc2, active compounds read low 1.02 | locus YLR370C, strain arc18, active compounds read low 1 | locus YLR384C, strain iki3, active compounds read low 1.01 | locus YML120C, strain ndi1, active compounds read low 0.963 | locus YMR058W, strain fet3, active compounds read low 1.01 | locus YMR125W, strain sto1, active compounds read low 1 | locus YMR129W, active compounds read low 0.985 | locus YMR205C, strain PFK2, active compounds read low 1 | locus YMR231W, strain pep5, active compounds read low 1 | locus YNL071W, strain lat1, active compounds read low 1.01 | locus YNL183C, strain NPR1, active compounds read low 0.904 | locus YNL209W, strain ssb2, active compounds read low 1.01 | locus YNL248C, strain rpa49, active compounds read low 1.01 | locus YNL322C, strain KRE1 (second series), active compounds read low 1.02 | locus YNR049C, strain mso1, active compounds read low 1 | locus YOR001W, strain rrp6, active compounds read low 0.929 | locus YOR070C, strain gyp1, active compounds read low 1.02 | locus YOR080W, strain dia2, active compounds read low 1.01 | locus YOR083W, strain WHI5, active compounds read low 0.966 | locus YOR106W, strain vam3, active compounds read low 1 | locus YOR231W, strain MKK1, active compounds read low 0.969 | locus YOR265W, strain rbl2, active compounds read low 1 | locus YOR290C, strain snf2, active compounds read low 1.01 | locus YPL051W, strain arl3, active compounds read low 1.06 | locus YPL078C, strain atp4, active compounds read low 1.03 | locus YPL106C, strain sse1, active compounds read low 1.04 | locus YPL240C, strain hsp82, active compounds read low 1.01 | locus YPL256C, strain CLN2, active compounds read low 0.942

From PubChem BioAssay AID1159580 (chemical genetic matrix, 2015)
